Sampled rows, rich in hits. Any-hit rate of the full collection: about 12%.
CHX counter = affects cycloheximide protein synthesis inhibition readout, counter-screen; cell reporter, cycloheximide protein synthesis inhibition counterscreen; max response, %; 12% of 300,000 active; AID 2314; in the data active = max response mostly above about 13%, no sharp cut-off; inactive = mostly below about 14%; also: read at 38.3 µM for the half of the compounds with a filed dose
LASV entry inh = Lassa virus entry inhibition; 1.2% of 300,000 active; Potency, µM (series often up to 37.9 µM), hits mostly inhibitors; Lassa virus pseudotype entry inhibition, cell reporter; calls by dose curve; tested in HEK293 cells; also: nearly all actives have a fitted effect of over 50% in size
Marburg entry inh = inhibitors of Marburg virus binding or cell entry | Potency, µM (titrated, usually from 37.8 µM), actives largely listed as inhibitors | Marburg virus pseudotyped entry inhibition, cell reporter | 1.8% of 300,000 active; calls by dose curve; tested in HEK293 cells
Shiga toxin inh = blocks Shiga toxin action in Vero cells | inhibition, % at 38.7 µM | AID 2315 | Vero cells, Shiga toxin protein synthesis inhibition reporter | 9.2% of 290,000 active; in the data active = inhibition mostly above about 28%, no sharp cut-off; inactive = mostly below about 43%
Of the large screens only hits and unclear results are named; the others gave an inactive call.

CCOC(=O)c1cnc(-n2nc(C)cc2C)nc1NC	CHX counter 31.6
Cc1ccc(C(=O)Nc2ncccc2C)o1	none (no result: CHX counter, Shiga toxin inh)
COc1cccc2c1OCC(C(=O)Nc1nccs1)=C2	CHX counter 41, Shiga toxin inh 108 (no result: LASV entry inh, Marburg entry inh)
O=C(Nc1ccc(S(=O)(=O)N2CCCC2)cc1)C1CC(=O)N(CCc2ccc(F)cc2)C1 (stereo not given)	none (no result: CHX counter, Shiga toxin inh)
O=C(CN1CCN(c2ccc(Cl)cc2)CC1)NCc1ccccc1	LASV entry inh 6.3µM, Marburg entry inh inconclusive
C/C(=N/N1CCN(c2ccccc2)CC1)c1cccc([N+](=O)[O-])c1	CHX counter 33, Marburg entry inh inconclusive, Shiga toxin inh 64
Cc1cc(Br)c(OCc2ccc(C(=O)N/N=C3\CC(=O)CC(C)(C)C3)cc2)c(Br)c1	LASV entry inh inconclusive
Cc1ccc(CC(=O)NCC(c2ccco2)N(C)C)cc1C (stereo not given)	none
Cc1ccc(C(=O)NC2CCCCCC2)cc1S(=O)(=O)N1CCOCC1	CHX counter 28
Cc1ccc(NC(=O)c2c(NC(=O)c3ccc(F)cc3)sc3c2CCCC3)cc1C	none (no result: CHX counter, Marburg entry inh, Shiga toxin inh)
Cc1ccc(NC(=O)C2CCCN(S(=O)(=O)c3cccc4cccnc34)C2)c(C)c1 (stereo not given)	LASV entry inh inconclusive (no result: CHX counter, Shiga toxin inh)
COc1cccc(/C=N/Nc2ccc(C(=O)O)cc2)c1O	none (no result: LASV entry inh, Marburg entry inh)
O=C1CC[C@@H](C(=O)N[C@@H](Cc2cnc[nH]2)C(=O)N[C@@H](Cc2c[nH]c3ccccc23)C(=O)N[C@@H](CO)C(=O)N[C@@H](Cc2ccc(O)cc2)C(=O)O)N1	none (no result: LASV entry inh, Marburg entry inh)
Fc1ccccc1COc1ccc(C(=S)N2CCCC2)cc1	CHX counter 34.1, Shiga toxin inh 116.3 (no result: LASV entry inh, Marburg entry inh)
COc1ccccc1C1=NNC(=NCc2ccccc2)SC1	CHX counter 31, Marburg entry inh inconclusive, Shiga toxin inh 33
Cc1cc(C(=O)COC(=O)c2ccc(O)cc2)c(C)n1-c1ccccc1F	CHX counter 42, LASV entry inh inconclusive, Marburg entry inh inconclusive, Shiga toxin inh 107
Cc1ccc(C(=O)C2CCN(C(=S)NCCCOC(C)C)CC2)cc1	none (no result: LASV entry inh, Marburg entry inh)
Fc1ccc(NCc2nnc(SCc3ccccc3)o2)cc1	none
CCC(C)C(NC(=O)OC(C)(C)C)C(=O)NC1COC2CC(n3cc(C)c(=O)[nH]c3=O)OC12 (stereo not given)	none (no result: LASV entry inh, Marburg entry inh)
NC1=NC(=O)C(=Cc2ccccc2)S1	none (no result: CHX counter, Shiga toxin inh)
CC(OC(=O)CCC(=O)c1ccc(Cl)s1)C(=O)NC1(C#N)CCCCC1 (stereo not given)	none (no result: CHX counter, Shiga toxin inh)
CCOC(=O)CCN1C(=O)[C@H]2[C@H]3[C@H](O)[C@H](O)C/C(=N/NC(=O)OCc4ccc(OC)cc4)[C@@H]3CC[C@@H]2C1=O	none (no result: CHX counter, LASV entry inh, Shiga toxin inh)
COc1ccc(Br)cc1CNC(=O)Cn1c(=O)c2cccn2c2ccc(F)cc21	none (no result: CHX counter, Marburg entry inh, Shiga toxin inh)
Cc1ccc(N=Nc2ccc(N)cc2C)c(S(N)(=O)=O)c1	CHX counter 65, Shiga toxin inh 94
CNC(=S)N/N=C/c1ccc(-c2ccc(C(=O)O)cc2)o1	CHX counter 23, Shiga toxin inh 56 (no result: LASV entry inh, Marburg entry inh)
COc1ccc(Cn2c(CNC(=O)Cc3ccc(OC)c(OC)c3)nc3cccnc32)cc1	none (no result: CHX counter, Marburg entry inh, Shiga toxin inh)
Cc1ccc(N(CC(=O)Nc2ccc(C)c(F)c2)S(=O)(=O)c2c(C)n[nH]c2C)cc1	none (no result: CHX counter, Shiga toxin inh)
Cc1ccc(NC(=O)c2ocnc2C)cc1Cl	CHX counter 52, LASV entry inh inconclusive, Marburg entry inh inconclusive, Shiga toxin inh 70
CCc1ccc(CCN2C(=O)c3ccccc3C2=O)nc1	CHX counter 25
O=C(CCCSc1nc2ccccc2s1)NCc1ccc2c(c1)OCO2	CHX counter 17, Marburg entry inh inconclusive
O=C(c1ccc(C#CC2(O)CCCCC2)cc1)N1CCN(Cc2ccccc2)CC1	Marburg entry inh inconclusive
COc1ccc(C(CNC(=O)c2ccc(NS(=O)(=O)c3cccc([N+](=O)[O-])c3)cc2)N2CCOCC2)cc1 (stereo not given)	none
COc1ccc(C2CC2/C(=N/O)c2ccccn2)cc1 (stereo not given)	CHX counter 20.8, Shiga toxin inh 107.7
Cn1c(Sc2ccc(Br)cc2)c(C=O)c2ccccc21	LASV entry inh 10µM, Marburg entry inh inconclusive
COc1ccc(-n2nc(C(=O)NCC(=O)N3CCCCC3)c3ccccc3c2=O)c(OC)c1	CHX counter 18
Cc1ccc(C2CCN(C(=O)Nc3ccc(Cl)c(Cl)c3)C2)cc1 (stereo not given)	none (no result: CHX counter, Marburg entry inh, Shiga toxin inh)
COc1ccccc1OCCn1cc(C(=O)O)c2ccccc21	LASV entry inh inconclusive, Marburg entry inh inconclusive
COc1ccc(C(=O)NNC(=O)CSc2nnc(C(C)C)n2C)cc1	none
CCN(CC)/C(Sc1ccccc1)=C(/C(Cl)=C(Cl)Cl)[N+](=O)[O-]	CHX counter 24
CCc1ccc2oc(C(=O)Nc3nc(-c4ccc(F)cc4)ns3)c(C)c2c1	LASV entry inh inconclusive (no result: CHX counter, Shiga toxin inh)
COc1ccc(-c2c(C#Cc3ccsc3)c3ccccc3n2C)cc1	CHX counter 23, Shiga toxin inh 39 (no result: LASV entry inh, Marburg entry inh)
Cc1ccc(-c2csc(NC(=O)C3=NN(C4CCS(=O)(=O)C4)C(=O)CC3)n2)cc1 (stereo not given)	none (no result: LASV entry inh, Marburg entry inh)
COc1ccc(C2CC(c3cccs3)=NN2c2ccc(C=O)cc2)cc1 (stereo not given)	CHX counter 46, LASV entry inh inconclusive, Marburg entry inh inconclusive, Shiga toxin inh 55
Clc1ccc(CNCc2cccs2)cc1Cl	none
NC(=S)N/N=C/c1ccc(C23CC4CC(CC(C4)C2)C3)cc1	CHX counter 22, LASV entry inh inconclusive, Marburg entry inh inconclusive, Shiga toxin inh 79

Screening data from PubChem.
